Assay results published in PubChem BioAssay (NCI).
The panel holds about 83,000 compounds, 20% with a hit somewhere; the sample as a whole holds those more often.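 Percent growth is the endpoint: 0 to 100 indicates growth inhibition (40 means 60% inhibition), 0 means no net growth, and negative values indicate cell death.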 A number with no mark means an inactive call. Calls of active or inactive are those of the source.

Test system: UO-31 renal
Test: NCI-60 one-dose screen, 48 h (100 = growth as untreated, 0 = no growth, -100 = all killed)
Settings: 10 µM unless noted
Experimental: Growth inhibition of the UO-31 human tumor cell line is measured as a screen for anti-cancer activity. Cells are grown in 96 well plates and exposed to the test compound for 48 hours. Compounds are tested at a single concentration, which is 10^-5 M for most compounds. The reported endpoint is percent growth (GI% or GIPRCNT), where numbers from 0 - 100% represent growth inhibition, and numbers from -100% - 0 represent cell death. For example, a value of 40 represents 60% growth inhibition. A value of 0 means no net growth occurred over the course of the experiment. A value of -40 indicates 40% of cells at the beginning of the experiment died by the end of the experiment. A value of -100 means all cells are dead at the end of the experiment.
NCI-60 Human Tumor Cell Lines Screen was performed using the standard one-dose NCI protocol, which is described in more detail at https://dtp.cancer.gov/discovery_development/nci-60/default.htm.
Compounds with GIPRCNT values below 10 were considered active. Activity score was based on GIPRCNT using the following formula: […]
Score is 0 for GIPRCNT values of 100 or above, 50 for GIPRCNT values of 0, and 100 for GIPRCNT values of -100.

Structure (SMILES) | growth
CN1CCN(Cc2cc(NC(=O)c3cccc(C#Cc4cccc5[nH]nc(N)c45)c3)cc(C(F)(F)F)c2)CC1 | -17% (active)
Cc1ccc(O)c(NC(=O)c2ccc(CNc3ccnc(C(F)(F)F)c3)cc2)c1 | 32.6%
COc1cc2c(c(OC)c1OC)C(=O)N[C@@H]1[C@@H](O)[C@@H](O)[C@H](O)C[C@@H]21 | 87.1%
CC(C)c1ccc(C(=O)Nc2sc3cc(O)ccc3c2C#N)cc1 | 25.1%
N#Cc1c(-c2ccccc2)nc2c(c(-c3ccccc3)nn2-c2ccccc2)c1-c1ccc(N2CCOCC2)cc1 | 70.3%
COc1ccc2c(c1)c(-c1nonc1-c1cn(C)c3ccc(OC)cc13)cn2C | 49%
COC(=O)c1ccc2c(c1)c1c(C)c3ccncc3c(C)c1n2C | 11.9%
COC(=O)C1=Nc2ccc(F)cc2/C1=C\c1sc(Nc2ccc(O)cc2)nc1O | 62.6%
CCN(C(=O)N1CCN(c2cc3c(cc2F)c(=O)c(C(=O)O)cn3C2CC2)CC1)c1nc(-c2ccc(C)cc2)cs1 | 5.96% (active)
Cn1cc(C(=O)c2nc(-c3c[nH]c4ccc(Br)cc34)no2)c2cc(Br)ccc21 | 67%
Cc1cccc(NC(=O)CSc2nc3ccc([N+](=O)[O-])cc3[nH]2)c1 | 54.2%
Fc1ccc2c(c1)c(-c1nc(-c3c[nH]c4ncccc34)cs1)cn2CCCN1CCOCC1 | 31.5%
C=C1C(=O)O[C@H]2[C@H]1CC/C(COC(=O)c1cc3cc(F)ccc3[nH]1)=C\CC[C@@]1(C)O[C@@H]21 | -88.1% (active)
O=C(Cn1nnc([N+](=O)[O-])n1)c1ccccc1 | 85.1%
O=C1c2cc3c(cc2-c2c1c1ccc(Cl)cc1c(=O)n2C[C@H](O)CO)OCO3 | -85.6% (active)
CCn1cc(C(=O)N/N=C/c2ccc(Br)cc2)c(=O)c2cc(F)c(N3CCNC(C)C3)c(F)c21 (stereo not given) | 68.4%
C=C1C(=O)O[C@H]2[C@H]1CC/C(COC(=O)NCCCCCCCCNC(=O)OC/C1=C/CC[C@@]3(C)O[C@H]3[C@H]3OC(=O)C(=C)[C@@H]3CC1)=C\CC[C@@]1(C)O[C@@H]21 | -92.4% (active)
O=C(NCc1ccc2c(c1)OCO2)NCC1CCCC(CNC(=O)NCc2ccc3c(c2)OCO3)C1 (stereo not given) | 95.7%
CCOC(=O)C(=Cc1cccc(C#N)c1)C(=O)OCC | 54.3%
COc1ccc(C/C(C)=C(\c2ccc(O)cc2)c2ccc(OCCN3CCCC3)cc2)cc1 | 86.1%

Structure (SMILES) | growth
CC1(C)CCC(S(=O)(=O)c2ccc3c(c2)/C(=N\O)c2cc(S(=O)(=O)N4CCN(c5ccc(F)cc5O)CC4)ccc2-3)CC1 | -91.4% (active)
O=C1C(Cl)=C(NCCN2CCOCC2)C(=O)c2ncccc21 | -75.7% (active)
O[C@@H](c1cc(C(F)(F)F)nc2c(C(F)(F)F)cccc12)[C@H]1CCCCN1 | 50.4%
Cn1cc(/C=C2/C(=O)Nc3ccccc32)c2ccccc21 | 57.9%
COc1ccc(OC)c(Nc2nnc(-c3ccc(Cl)cc3)o2)c1 | 51.8%
C[C@@H]1O[C@@H](O[C@@H]2C[C@H](c3ccc4c(c3O)C(=O)C3=C(C4=O)[C@@]4(O)C(=O)C[C@](C)(O)C[C@@]4(O)C=C3)O[C@H](C)[C@H]2O)C[C@H](O)[C@@H]1O | 78.9%
Cc1ccc(/C=C(\C#N)C(=O)Nc2ncc(Cc3cc(Cl)ccc3Cl)s2)o1 | 31.7%
CCN1C(=O)N(CC)C2C1NN=c1s/c(=C3\C(=O)N(CCc4ccccc4)c4ccccc43)c(=O)n12 (stereo not given) | 45.4%
CCSC1=CC(=O)c2ccccc2C1=O | 27%
COc1ccc(-c2ccc(-c3ccc(C(=N)N)cn3)s2)cc1 | 81.2%
C=C(C)[C@@H]1CC[C@]2(CO)CC[C@]3(C)[C@H](CC[C@@H]4[C@@]5(C)CCC(NCCc6ccc(O)cc6)C(C)(C)[C@@H]5CC[C@]43C)[C@@H]12 (stereo not given in full) | -96.9% (active)
Cc1cc(N2CCN(C)CC2)nc(NCc2cc(Nc3ccnc4cc(Cl)ccc34)ccc2F)n1 | -27.1% (active)
c1ccc(CNc2ccc3nc(CCC4CCCCC4)[nH]c3c2)cc1 | 37.5%
COc1cc(C#Cc2ccc(=O)oc2C#Cc2ccccc2)cc(OC)c1OC | 76.6%
O=C(/C=C/C12c3ccccc3C(c3ccccc31)C1C(=O)NC(=O)C12)c1ccc(F)cc1 (stereo not given) | 15.8%
N#CC(C#N)N=Nc1ccc(Cl)cc1Cl | 57.8%
NNC(=S)N/N=C/c1ccccn1 | 14.7%
O=C(CCl)Nc1ccc2c(Nc3cc(O)ccc3Cl)ncnc2c1 | -92.9% (active)
Cn1cc(-c2nonc2-c2c[nH]c3ccccc23)c2ccccc21 | 15.6%
CCN(CCO)CC(C)Nc1ccc([N+](=O)[O-])c2sc3ccccc3c(=O)c12 (stereo not given) | -15.6% (active)
